# Dicer inh: human Dicer pre-microRNA cleavage inhibition | Q9UPY3 | cat-ELCCA pre-miR-21 Dicer processing, chemiluminescence; active compounds read high | z-score at 25 µM | 6% of 47,000 active; in the data active means z-score above about 3, passing the limit was not always enough;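 further: plate controls were vehicle for no effect and no enzyme for full effect; higher signal means more uncleaved substrate so more Dicer inhibition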
# Active calls of the source: *. The sample as a whole holds a higher share of hits than the screen did.
SMILES,Dicer inh
O=C1NC(c2ccc(O)cc2)Nc2sc3c(c21)CCN(Cc1ccccc1)C3 (configuration not stated),-0.48
Cc1ccc(N2C(=O)c3oc4ccccc4c(=O)c3C2c2cccc(O)c2)nc1 (configuration not stated),1.1
Cc1onc(-c2c(Cl)cccc2Cl)c1C(=O)NC(C)(C)CC(C)(C)C,0.53
CCCCN1Cc2c(n(CC(=O)c3ccccc3)c3cc(-c4ccccc4)nn3c2=O)C1=O,3.1*
Cn1c(=O)c2c(nc(Sc3ccccc3N)n2C)n(C)c1=O,-2.6
Cn1c(Oc2cccc(Cl)c2)nc2c1c(=O)n(Cc1ccc(Cl)cc1Cl)c(=O)n2C,-0.24
O=C(Nc1c(C(=O)c2ccccc2)oc2ccccc12)c1cccs1,-0.81
O=C(N[C@@H]1C[C@H]2CC[C@@H]1C2)c1ccc(C2SCC(=O)N2CCc2ccccc2)cc1 (some centres not stated),1.4
O=C(CSc1ncnc2c1sc1nc(N3CCOCC3)c3c(c12)CCCC3)Nc1ccccn1,-0.27
Cc1c(Br)sc2sc(-c3ccnc(SCc4ccccc4)n3)c(C)c12,0.5
O=c1c(Cc2ccccc2)c(O)c2ccccc2n1Cc1ccccc1,-1.7
Cc1ccc(C)c(S(=O)(=O)Nc2ccc3oc(C)c(C(=O)O)c3c2)c1,-0.8
CCCS(=O)(=O)C/C(N)=N/OC(=O)c1ccc(Cl)cc1,-0.54
c1cncc(CNCc2ccncc2)c1,2.9
COc1ccc(C2NC(=O)N(C)C(C)=C2C(=O)Nc2ccccc2)cc1 (configuration not stated),3.6
CCN(CC)CC(=O)Nc1sc2c(c1C#N)CCC(C)C2 (configuration not stated),2.5
Cc1ccc(C(C)C)cc1C(=O)CC1(O)C(=O)Nc2ccc(Cl)cc21 (configuration not stated),-1.8
O=c1[nH]c(=O)n(C2CCCO2)cc1F (configuration not stated),1.7
CCC(C)Cn1c(C)c2c(=O)n(-c3nc4ccccc4s3)[nH]c2cc1=O (configuration not stated),0.75
CN1C(=O)C(O)(CC(=O)c2cc(O)ccc2O)c2ccccc21 (configuration not stated),0.54
S=c1[nH]c(-c2ccc(Cl)cc2)cn1-c1ccccc1,0.46
CCc1cc2c(=O)c(-c3nc4ccccc4n3C)coc2c(CN(C)C)c1O,3.4*
CC12CN3CC(C)(CN(C1)C3c1cc(Br)ccc1O)C2O (configuration not stated),-1.1
O=S(=O)(NNc1c(Cl)cccc1Cl)c1ccc(Cl)c(Cl)c1,2.1
CC(C)(C)C1CCC(OC(=O)Cn2cnc([N+](=O)[O-])n2)CC1 (configuration not stated),3.1*
SMILES,Dicer inh
CC(C)(C)c1ccc(OC(=O)c2ccco2)cc1,0.7
O=C(CSc1nnc(OC(=O)c2cccs2)n1C1CC1)c1ccc2c(c1)OCCO2,-1.2
CCC(COC(C)=O)Nc1nc2c(c(=O)n(C)c(=O)n2C)n1Cc1ccccc1 (configuration not stated),-0.06
CCCn1c(Nc2nc3ccccc3n2C)nc2ccccc21,4.9*
C/C(=N\Nc1c(Cl)cc(Cl)cc1Cl)c1c(O)cc(C)oc1=O,-0.25
COC(=O)c1ccc(Br)cc1,0.38
COc1ccc2[nH]c(C(=O)O)cc2c1,0.75
COc1cccc2c1OC(c1ccncc1)N1N=C(c3cc(Cl)ccc3O)CC21 (configuration not stated),2.2
Cc1ccc(C=C2C(=O)OC(C)(C)OC2=O)o1,-0.86
CCOC(=O)c1c(NC(=O)CCC(=O)O)sc2c1CCCC2=O,3*
O=C(Cn1nnc(N2CCCCC2)n1)NNC(=S)NC(=O)C1CC1,10
Cc1nc(-c2ccc(-c3cccs3)s2)sc1-c1ccnn1C(=O)c1cccc(C(F)(F)F)c1,0.8
Nc1ncnc2sc3c(c12)CCCC3,-0.7
c1ccc(Cc2cn3cc(-c4ccccc4)nc3s2)cc1,-0.47
O=C(O)Cn1c(=O)oc2ccccc21,0.55
Cc1cc2nc(-c3cc4cc(Cl)cc(Cl)c4oc3=O)[nH]c2cc1C,4.7*
Cc1ccc(S(=O)(=O)Nc2ccc(C)cc2NS(=O)(=O)c2cccc(C(F)(F)F)c2)cc1,3.6
Fc1ccc(-c2nnn(Cc3cccc(F)c3)n2)cc1,-0.05
O=c1[nH]c2sc(-c3ccccc3)cc2c(=O)n1-c1ccccc1,2.1
Cc1cc(-c2onc(C)c2-c2nc(-c3cccc(C(F)(F)F)c3)no2)no1,0.32
